A selection: hits, their analogues and other compounds. The true share with any hit is near 3.9%.
HepG2 viability = counter-screen for TGF-b inhibitors: cytotoxicity in HepG2 cells. HepG2 CAGA-GFP viability, ATP luminescence, 18 h. Potency, µM (titrated, usually from 46.1 µM), without a hit: at the top dose activity change, negative = cytotoxicity, hits mostly cytotoxic. actives 0.76% (n = 410,000). AID 588856
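HepG2 CAGA-GFP cells (1000/well, DMEM with 1% FBS) received compound, then TGF-beta at 500 pg/mL final, and were incubated 18 hours at 37 degrees C. Viability was read by CellTiter-Glo luminescence. Media-only wells were set as complete cell-killing and DMSO as no toxicity.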
TGFb SMAD3 inh = blocks TGF-b signaling | Potency, µM (highest dose often 46.1 µM), for the others: at the top dose activity, negative = inhibition, actives largely listed as inhibitors | actives 1.2% (n = 410,000) | AID 588855 | HepG2 CAGA-GFP TGF-b/SMAD3 reporter, GFP fluorescence, 18 h; TGF-beta stimulated, 500 pg/mL final; further: on the % scale 0 is the no-effect control and ±100 the full control effect; nearly all actives have a fitted effect of over 65% in size
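HEPG2 CAGA-GFP cells (1000/well, DMEM with 1% FBS) were pre-incubated 2 h at 37 degrees C, given compound by pin tool, then stimulated with TGF-beta at 500 pg/mL final for 18 h before per-cell GFP fluorescence imaging.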
HT1080NT lethal = kills 2HG-producing HT-1080-NT fibrosarcoma cells | actives 1.6% (n = 360,000) | HT-1080-NT fibrosarcoma viability, CellTiter-Glo ATP luminescence, 48 h | AID 686970 | Potency, µM (doses to about 46.1 µM), for the others: at the highest dose activity, negative = less viability, most hits filed as cytotoxic;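 further: NT is the 2HG producing partner of a matched IDH1 knockdown line; 0% = DMSO-treated cells and -100% = media-only wells without cells; nearly all actives have a fitted effect of over 55% in size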
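Luminescent CellTiter-Glo readout after 48 hours of compound exposure at 37 degrees C defined viability of HT-1080-NT cells. Activity was normalized to DMSO wells and cell-free media wells; concentration-response curves were fitted and assigned curve classes.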
HT1080 IDH1KD tx = kills HT-1080 cells with IDH1 knockdown; HT-1080 IDH1 knockdown viability, ATP luminescence, 48 h; Potency, µM (highest dose often 46.1 µM), without a hit: at the top dose activity, negative = toxicity, most hits filed as cytotoxic; AID 686971; actives 2% (n = 360,000);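 further: 0% = DMSO wells and -100% = cell-free medium wells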
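% activity derives from luminescence (CellTiter-Glo), normalised to DMSO and no-cell wells. HT-1080-IDH1KD cells, 750/well, had 48 h compound exposure at 37 °C.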
ATXN2 expr inh = inhibitors of ATXN2 expression. actives 0.72% (n = 360,000). HEK-293 ATXN2-luciferase reporter, luminescence, 24 h. Potency, µM (top dose mostly 57 µM), without a hit: at the top dose activity change, negative = inhibition, hits mostly inhibitors; further: on the % scale 0 is the no-effect control and ±100 the full control effect; nearly all actives have a fitted effect of over 55% in size
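ATXN2-luciferase reporter cells (luciferase flanked by upstream and downstream ATXN2 gene portions) were treated 24 h at 37 °C with compounds at up to 57 uM. SteadyGlo luminescence gave expression; GF-AFC fluorescence gave viability.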
S2 tox = reduces viability in counter-screen for ATXN expression inhibitors | S2 cells (HEK-293 line with an ATXN2-luciferase reporter) viability, CellTiter-Fluor protease fluorescence, 24 h | Potency, µM (series often up to 56.7 µM), usual class: cytotoxic | actives 0.49% (n = 400,000); further: nearly all actives have a fitted effect of over 40% in size
* = called active by the depositor; i = inactive; ? = inconclusive; · = no result shown; [ ] = dose if it differs, or a comment. The call rests on the fitted dose curve; in most records, active means well fitted curve in the direction sought with a large enough effect; inconclusive means small, poorly fitted or top-dose-only effect, or another doubt; inactive means no such curve, though single readings can be large; an effect the other way counts as inactive or inconclusive. Potency means the concentration at half of the fitted maximal effect.

SMILES | HepG2 viability | TGFb SMAD3 inh | HT1080NT lethal | HT1080 IDH1KD tx | ATXN2 expr inh | S2 tox
O=C(CSc1cn(CC(=O)N2CCCC2)c2ccccc12)Nc1ccc(Cl)cc1 | -32% | ? | · | · | -8% | ?
Cc1[nH]n(-c2ccccc2)c(=O)c1N=Nc1nccs1 | -27% | ? | 11µM* | 4µM* | 22µM* | ·
COc1ccc(OC)c(C2=NNC(=NCc3ccc4c(c3)OCO4)SC2)c1 | -2% | ? | -4% | -26% | 13% | i
CCOc1cc(OCC)cc(C(=O)Nc2cccc(-c3nc4ccccc4[nH]3)c2)c1 | 14µM* | ? | · | · | -35% | ?
O=C(/C=C/c1ccco1)Nc1ccc2c(c1)OCO2 | -1% | -12% | 13µM* | 21µM* | 24% | i
O=C(O)CCC(=O)Nc1sc2c(c1C(=O)Nc1cccc3ccccc13)CCCCC2 | -26% | 3% | 2% | 2% | -5% | i
O=C(c1ccncc1)c1ccc(N2CCN(C3CC(=O)N(Cc4cccs4)C3=O)CC2)cc1 (stereo unspecified) | -47% | ? | 12µM* | -28% | · | i
COc1cc(OC)c2c(-c3cccc(-c4ccc(CO)cc4)c3)cc(=O)oc2c1 | -4% | 5µM* | ? | 0.52µM* | ? | i
O=C1C=CC(=O)C(CNc2ccc(C(=O)OCc3ccccc3)cc2)=C1 | -47% | 0% | 16µM* | 10µM* | 0% | ·
O=[N+]([O-])c1ccc(/C=[N+](\[O-])[C@@H]2CCCC[C@@H]2/[N+]([O-])=C/c2ccc([N+](=O)[O-])o2)o1 | -53% | 7.1µM* | -20% | -2% | ? | ·
COc1cc(/C=N/NC(=O)c2cncc(Br)c2)cc([N+](=O)[O-])c1O | -6% | 6% | 16µM* | -4% | ? | ?
COc1ccc(Cl)cc1C(=O)Nc1ccncc1 | 2% | -23% | 0% | -5% | 1% | i
CCOC(=O)C1CCN(CC(O)COCc2ccc3c(c2)OCO3)CC1 (stereo unspecified) | 3% | 0% | 1% | 2% | 2% | i
Cc1ccc2nc(C(F)(F)F)c(C#N)c(N)c2c1 | -4% | ? | ? | 10µM* | -36% | i
NNC(=O)c1cc2ccccc2[nH]1 | -4% | -12% | ? | 2.1µM* | -7% | ?
COCCCNC(=O)c1oc2c(c1C)-c1nn(Cc3ccccc3Cl)cc1CC2 | -21% | -17% | · | · | · | ·
CCN1CCN(c2cc(C)c3cc(NC(=S)NCCCN4CCc5ccccc5C4)ccc3n2)CC1 | -42% | ? | 21µM* | 21µM* | ? | ·
Cc1ccc(S(=O)(=O)N(C(=O)c2ccncc2)c2ccc(OC(=O)c3ccncc3)c3ccccc23)cc1 | -22% | 0% | ? | ? | 19µM* | ?
CCOC(=O)c1[nH]c(C)c(CCC(=O)N2CCN(c3cc(C)ccc3C)CC2)c1C | -30% | ? | · | · | ? | i
COc1cc2c(cc1NC(=O)c1ccccc1-c1ccccc1C(=O)O)-c1ccccc1C2 | -15% | -4% | -12% | -19% | · | i
COc1ccccc1CNC(=O)CSCc1nc(-c2ccc(OC)c(OC)c2)oc1C | -16% | ? | · | · | · | ·
Cc1ccc(OCCCCn2c(CCNC(=O)C3CCCCC3)nc3ccccc32)cc1 | -2% | -21% | · | · | · | ·
CCc1ccc(CNC(=O)c2ccc3c(Cl)c4c(nc3c2)CCCC4)cc1 | 6% | 0% | · | · | 1% | i
COc1ccc(NC2=C(NCCO)C(=O)c3ccccc3C2=O)cc1 | -42% | -12% | 13µM* | 8.2µM* | -5% | i
COC(=O)c1sccc1S(=O)(=O)N1CCN(c2cc(Cl)ccc2C)CC1 | 0% | 24% | · | · | -17% | ?
COc1cc2c(Oc3ccc(-c4cnc(Nc5ccc(F)cc5)n(C)c4=O)cc3F)ccnc2cc1OCCCN1CCOCC1 | · | · | · | · | 24µM* | ·

Bioassay records: PubChem BioAssay, National Center for Advancing Translational Sciences (NCATS)
